Holding throughout (test): NCI-60 one-dose screen, 48 h (100 = growth as untreated, 0 = no growth, -100 = all killed)
In one test the test system is SK-MEL-2 melanoma. The conditions noted are these: 10 µM unless noted.
For the next test, the system named is EKVX NSCLC. The conditions noted are these: 10 µM unless noted.
The test system of another test is SN12C renal. The conditions noted are these: 10 µM unless noted.
A further test relates to UO-31 renal. The conditions noted are these: 10 µM unless noted.
For a further test, the system named is TK-10 renal. The following applies: 10 µM unless noted.
The next test has as its system ACHN renal. The following applies: 10 µM unless noted.
For another test, the system named is CAKI-1 renal. The conditions noted are these: 10 µM unless noted.
The next test relates to A498 renal. The conditions noted are these: 10 µM.
For another test, the system named is HL-60(TB) leukemia. The conditions noted are these: 10 µM unless noted.
The test system of the next test is CCRF-CEM leukemia. The following applies: 10 µM unless noted.

Molecules are shown by their SMILES. About 83,000 compounds went through this panel and 20% of them were active in at least one assay; those are over-represented in the sample as a whole.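 How to read the values: 0–100, growth inhibition (40 = 60% inhibited); 0, no net growth; -100 to 0, cell death (-40 = 40% of starting cells died; -100 = all dead).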 Values without a mark were called inactive. Activity calls are given as the source filed them. The calls were made as follows: active = growth percent below 10; inactive = the rest.

For the molecule `CC12CCC(O)CC1=CCC1C2CCC2(C)C(O)CCC12` (stereo unspecified), the growth in the test on SK-MEL-2 melanoma was 110%; in the test with EKVX NSCLC, 71.9%; in the test with SN12C renal, 105%; in the test with UO-31 renal it was 98.5%; in the test on TK-10 renal it was 105%; in the test with ACHN renal it was 107%. Moreover, the growth in the test on CAKI-1 renal is 93.2%; with A498 renal, 81.1%; in the test with HL-60(TB) leukemia it was 115%; in the test with CCRF-CEM leukemia it was 94.9%.
Regarding `CC[C@H](C)[C@H](NC(=O)C12CC(NC(C)=O)(C1)C2)C(=O)N(C)[C@H](C[C@@H](OC(C)=O)c1nc(C(=O)N[C@@H](Cc2ccccc2)C[C@H](C)C(=O)OC)cs1)C(C)C`, the growth is 48.8% in the test on SK-MEL-2 melanoma; 38.3% with EKVX NSCLC; 30.9% in the test with SN12C renal; 59% with UO-31 renal; 50.4% in the test on TK-10 renal; 43.8% with ACHN renal. The growth with CAKI-1 renal was 63.5%; with A498 renal, -14.8% (active); in the test with HL-60(TB) leukemia it was -10.1% (active); in the test with CCRF-CEM leukemia, 12.2%.
Take `c1ccc(Nc2nc(-c3ccccc3)c[se]2)cc1`: the growth with SK-MEL-2 melanoma was 105%; with EKVX NSCLC, 70.3%; with SN12C renal, 86.2%; in the test on UO-31 renal it was 46.2%; in the test with TK-10 renal, 83.5%; in the test with ACHN renal, 84%. Moreover, the growth was 55.7% with CAKI-1 renal, 55.9% with A498 renal, 102% with HL-60(TB) leukemia and 101% with CCRF-CEM leukemia.
As to `COC(=O)C12CC(NC(=O)c3csc([C@@H](C[C@H](C(C)C)N(C)C(=O)[C@@H](NC(=O)[C@H]4CCCCN4C)C4CC4)OC(C)=O)n3)(C1)C2`, the growth with SK-MEL-2 melanoma is 34.7%; in the test with EKVX NSCLC it was 59.8%; with SN12C renal it was 37.9%; with UO-31 renal, 48.5%; with TK-10 renal, 39.2%; with ACHN renal, 33.6%. Besides, the growth with CAKI-1 renal is 38.6%; in the test on A498 renal, -5.31% (active); with HL-60(TB) leukemia it was -44% (active); with CCRF-CEM leukemia, 17.2%.
Take `CCOP(=O)(Nc1ccc2c(c1)/C(=N/NC(N)=S)c1ccccc1-2)OCC`: the growth in the test on SK-MEL-2 melanoma was 110%; in the test with EKVX NSCLC, 92.9%; in the test with SN12C renal it was 81.9%; in the test on UO-31 renal it was 91.8%; in the test with TK-10 renal, 104%; in the test on ACHN renal, 89.9%. Further, the growth was 97.4% in the test with CAKI-1 renal, 96.3% in the test on A498 renal and 85.6% in the test on CCRF-CEM leukemia.
Consider `Fc1ccc(N2COOC3(OOC2)C2CC4CC(C2)CC3C4)cc1`, for which the growth in the test with SK-MEL-2 melanoma is 88.8%; with EKVX NSCLC, 79.4%; with SN12C renal, 101%; in the test on UO-31 renal, -74.9% (active); in the test with TK-10 renal it was 93%; with ACHN renal, 59.7%. Moreover, the results for the growth with CAKI-1 renal, in the test on A498 renal and in the test with CCRF-CEM leukemia were 26%, 90.1% and 94.2%, respectively.
With `C[C@]12CCc3sc(-c4cccc(F)c4)nc3C1=CC[C@@H]1[C@@H]2CC[C@]2(C)C(=O)CC[C@@H]12`, the growth is 32.1% in the test with SK-MEL-2 melanoma; 68.3% with EKVX NSCLC; 42.9% with SN12C renal; 1.08% (active) with UO-31 renal; 24% in the test with TK-10 renal; 11.9% in the test on ACHN renal. The values for the growth in the test with CAKI-1 renal, with HL-60(TB) leukemia and in the test on CCRF-CEM leukemia were 36.9%, 34.2% and 15.8%, respectively.
With `CCOC(=O)[C@@H](C)C[C@H](Cc1ccccc1)NC(=O)c1csc([C@@H](C[C@H](C(C)C)N(C)C(=O)[C@@H](NC(=O)[C@H]2CCCCN2C)C(C)(C)CC)OC(C)=O)n1`, the growth in the test with SK-MEL-2 melanoma is 2.19% (active); in the test on EKVX NSCLC, 37.4%; in the test with SN12C renal, 9.13% (active); in the test on UO-31 renal it was 7.43% (active); in the test with TK-10 renal, 29.3%; with ACHN renal, 2.48% (active). The growth in the test on CAKI-1 renal is 19.8%; in the test with HL-60(TB) leukemia, -33.4% (active); in the test on CCRF-CEM leukemia, 3.47% (active).
`CC(C)=CCC[C@H](C(=O)O)[C@@H]1CC[C@]2(C)C3=C(CC[C@@]12C)[C@@]1(C)CC[C@H](O)C(C)(C)[C@@H]1CC3`: the growth was 91% in the test on SK-MEL-2 melanoma; 95% in the test on EKVX NSCLC; 102% in the test with SN12C renal; 89.8% in the test with UO-31 renal; 93.8% with TK-10 renal; 101% in the test with ACHN renal. Besides, the growth is 75% in the test with CAKI-1 renal, 104% in the test with A498 renal, 85.1% with HL-60(TB) leukemia and 109% with CCRF-CEM leukemia.
For `CCN1C(=O)C(=C/C=C/c2ccccc2)C(=O)N(CC)C1=O`, the growth in the test on SK-MEL-2 melanoma is 99.9%; in the test on EKVX NSCLC, 112%; in the test on SN12C renal, 75.8%; in the test on UO-31 renal, 70.1%; in the test on TK-10 renal it was 94.3%; in the test with ACHN renal it was 70.3%. Further, the growth with CAKI-1 renal is 87.8%; in the test on A498 renal it was 94.3%; with CCRF-CEM leukemia it was -14.1% (active).
For `O=[N+]([O-])c1cnc[nH]1`, the growth is 102% with SK-MEL-2 melanoma; 109% with EKVX NSCLC; 103% in the test on SN12C renal; 94.8% in the test with UO-31 renal; 111% with TK-10 renal; 118% in the test with ACHN renal. For the same molecule, the growth in the test on CAKI-1 renal is 99%; with HL-60(TB) leukemia it was 134%.
As for `CCOc1ccccc1C(=O)OCC(Cl)(Cl)Cl`, the growth with SK-MEL-2 melanoma was 116%; with EKVX NSCLC, 109%; with SN12C renal, 102%; in the test with UO-31 renal it was 94.4%; with TK-10 renal, 99.6%; in the test on ACHN renal it was 111%. Further, the growth was 98.7% with CAKI-1 renal, 88.5% with A498 renal and 104% with CCRF-CEM leukemia.
For the molecule `ClCCN(CCCl)c1ccc(/C=N\N=C\c2ccc(N(CCCl)CCCl)cc2)cc1`, the growth was 36.7% in the test with SK-MEL-2 melanoma; 47.1% in the test with EKVX NSCLC; 36.3% in the test on SN12C renal; -16.2% (active) in the test with UO-31 renal; 47.2% with TK-10 renal; 40.1% with ACHN renal. Besides, the growth in the test with CAKI-1 renal is 7.35% (active); in the test with A498 renal, 75%; with CCRF-CEM leukemia, 25%.

Source of the values: PubChem BioAssay (NCI).
